# From the supplement of paper PMC10849652
# About 8,800 targets were measured; listed, in parts, are those with a hit and a random draw of the rest. About 0.5% of all pairs of compound and target were hits. Unmarked numbers belong to inactive results.
# How the values were obtained:
# Test in all cases: log2 fold change, soluble protein after heating vs DMSO (PISA); higher = thermal stabilisation; K562 lysate, 10 uM; active = over 0.2 and 3.5 SD of the protein, either way, in both replicates (recomputed)
# crizotinib = compound: C[C@@H](Oc1cc(-c2cnn(C3CCNCC3)c2)cnc1N)c1c(Cl)ccc(F)c1Cl [crizotinib]
# Summary of the method: (§1)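 Thermal stability, expressed as log-two fold change relative to solvent controls, is given from duplicates. Crude K562 extract in PBS pH 7.4 with 1 mM MgCl2, at 1 mg/mL protein, was treated with 10 μM compound for 30 min and heated in aliquots for 3 min across 48°C-58°C. After pooling, adjustment to 0.5% NP-40 at 4°C and centrifugation at 21,000xg for 90 min, supernatant protein was measured by TMTpro 16plex LC-MS/MS with channel sums equalised.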
# duvelisib = compound: C[C@H](Nc1ncnc2nc[nH]c12)c1cc2cccc(Cl)c2c(=O)n1-c1ccccc1 [duvelisib]
# Summary of the method: as §1
# doramapimod = compound: Cc1ccc(-n2nc(C(C)(C)C)cc2NC(=O)Nc2ccc(OCCN3CCOCC3)c3ccccc23)cc1 [doramapimod]
# Summary of the method: as §1
# dasatinib = compound: Cc1nc(Nc2ncc(C(=O)Nc3c(C)cccc3Cl)s2)cc(N2CCN(CCO)CC2)n1 [dasatinib]
# Summary of the method: as §1
# [1] = compound: Cn1cc(-c2ccc3c(c2)CCN3C(=O)Cc2cccc(C(F)(F)F)c2)c2c(N)ncnc21
# Summary of the method: as §1
# quisinostat = compound: Cn1cc(CNCC2CCN(c3ncc(C(=O)NO)cn3)CC2)c2ccccc21 [quisinostat]
# Summary of the method: as §1
# [2] = compound: NC(=O)Nc1cc(-c2cccc(F)c2)sc1C(=O)N[C@H]1CCCNC1
# Summary of the method: as §1
# [3] = compound: NC1(c2ccc(-c3nc4ccn5c(=O)[nH]nc5c4cc3-c3ccccc3)cc2)CCC1
# Summary of the method: as §1
# pictilisib = compound: CS(=O)(=O)N1CCN(Cc2cc3nc(-c4cccc5[nH]ncc45)nc(N4CCOCC4)c3s2)CC1 [pictilisib]
# Summary of the method: as §1
# [4] = compound: C[C@H](C1=CC=C(C=C1)C(=O)NC2=C3C=CNC3=NC=C2)N
# Summary of the method: as §1
# gandotinib = compound: Cc1cc(Nc2cc(CN3CCOCC3)c3nc(C)c(Cc4ccc(Cl)cc4F)n3n2)n[nH]1 [gandotinib]
# Summary of the method: as §1
# tozasertib = compound: Cc1cc(Nc2cc(N3CCN(C)CC3)nc(Sc3ccc(NC(=O)C4CC4)cc3)n2)n[nH]1 [tozasertib]
# Summary of the method: as §1
# bafetinib = compound: Cc1ccc(NC(=O)c2ccc(CN3CC[C@H](N(C)C)C3)c(C(F)(F)F)c2)cc1Nc1nccc(-c2cncnc2)n1 [bafetinib]
# Summary of the method: as §1
# [5] = compound: Cc1cccc(CC(=O)N2CCc3c2ccc(-c2cn(C)c4ncnc(N)c24)c3F)n1
# Summary of the method: as §1
# nilotinib = compound: Cc1cn(-c2cc(NC(=O)c3ccc(C)c(Nc4nccc(-c5cccnc5)n4)c3)cc(C(F)(F)F)c2)cn1 [nilotinib]
# Summary of the method: as §1
# [6] = compound: Cc1nc(Nc2n[nH]c3c2CN(C(=O)N[C@H](CN(C)C)c2ccccc2)C3(C)C)c2sccc2n1
# Summary of the method: as §1
# [7] = compound: Cc1ncc(-c2ccnc(Nc3ccc(S(C)(=O)=O)cc3)n2)n1C(C)C
# Summary of the method: as §1
# tipifarnib = compound: Cn1cncc1[C@@](N)(c1ccc(Cl)cc1)c1ccc2c(c1)c(-c1cccc(Cl)c1)cc(=O)n2C [tipifarnib]
# Summary of the method: as §1
# lapatinib = compound: CS(=O)(=O)CCNCc1ccc(-c2ccc3ncnc(Nc4ccc(OCc5cccc(F)c5)c(Cl)c4)c3c2)o1 [lapatinib]
# Summary of the method: as §1
# [8] = compound: NC(=O)c1cnc(N[C@@H]2CCCC[C@@H]2N)nc1Nc1cccc(-n2nccn2)c1
# Summary of the method: as §1
# Sequence of UniProt Q9H582 (Q9H582 whole entry, looked up): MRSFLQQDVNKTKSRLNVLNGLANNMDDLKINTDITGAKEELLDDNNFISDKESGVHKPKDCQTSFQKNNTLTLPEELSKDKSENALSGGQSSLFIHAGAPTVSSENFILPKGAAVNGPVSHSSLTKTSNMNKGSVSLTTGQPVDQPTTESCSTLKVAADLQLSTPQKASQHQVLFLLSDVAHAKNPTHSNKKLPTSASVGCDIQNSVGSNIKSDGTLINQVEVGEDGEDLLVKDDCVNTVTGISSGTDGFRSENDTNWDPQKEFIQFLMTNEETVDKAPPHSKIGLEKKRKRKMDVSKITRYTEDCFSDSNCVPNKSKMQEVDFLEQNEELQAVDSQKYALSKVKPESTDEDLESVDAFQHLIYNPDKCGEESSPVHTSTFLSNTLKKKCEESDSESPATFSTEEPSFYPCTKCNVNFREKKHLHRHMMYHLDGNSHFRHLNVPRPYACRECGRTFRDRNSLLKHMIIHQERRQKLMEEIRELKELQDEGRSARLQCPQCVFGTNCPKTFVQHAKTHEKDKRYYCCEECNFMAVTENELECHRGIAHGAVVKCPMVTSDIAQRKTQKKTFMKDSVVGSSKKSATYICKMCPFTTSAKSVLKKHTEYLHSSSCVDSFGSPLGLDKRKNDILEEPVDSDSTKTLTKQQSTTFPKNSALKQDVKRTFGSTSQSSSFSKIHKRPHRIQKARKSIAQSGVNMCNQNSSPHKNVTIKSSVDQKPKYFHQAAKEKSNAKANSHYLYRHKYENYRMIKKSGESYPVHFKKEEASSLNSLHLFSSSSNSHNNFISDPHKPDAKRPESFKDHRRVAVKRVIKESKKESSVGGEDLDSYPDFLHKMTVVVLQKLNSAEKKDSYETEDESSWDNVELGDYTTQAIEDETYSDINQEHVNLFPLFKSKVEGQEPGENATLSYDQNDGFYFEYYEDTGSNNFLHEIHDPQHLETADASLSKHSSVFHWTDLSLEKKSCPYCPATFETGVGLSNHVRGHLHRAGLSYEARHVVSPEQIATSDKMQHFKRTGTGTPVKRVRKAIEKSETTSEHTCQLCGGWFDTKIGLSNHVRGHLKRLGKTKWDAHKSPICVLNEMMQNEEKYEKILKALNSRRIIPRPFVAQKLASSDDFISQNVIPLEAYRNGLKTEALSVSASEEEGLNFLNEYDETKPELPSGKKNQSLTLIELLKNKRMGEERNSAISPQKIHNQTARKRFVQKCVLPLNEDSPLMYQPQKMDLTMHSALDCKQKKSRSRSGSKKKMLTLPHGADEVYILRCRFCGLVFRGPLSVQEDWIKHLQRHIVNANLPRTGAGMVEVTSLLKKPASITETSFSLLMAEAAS
# Sequence of UniProt Q9Y2X9 (Q9Y2X9 whole entry, looked up): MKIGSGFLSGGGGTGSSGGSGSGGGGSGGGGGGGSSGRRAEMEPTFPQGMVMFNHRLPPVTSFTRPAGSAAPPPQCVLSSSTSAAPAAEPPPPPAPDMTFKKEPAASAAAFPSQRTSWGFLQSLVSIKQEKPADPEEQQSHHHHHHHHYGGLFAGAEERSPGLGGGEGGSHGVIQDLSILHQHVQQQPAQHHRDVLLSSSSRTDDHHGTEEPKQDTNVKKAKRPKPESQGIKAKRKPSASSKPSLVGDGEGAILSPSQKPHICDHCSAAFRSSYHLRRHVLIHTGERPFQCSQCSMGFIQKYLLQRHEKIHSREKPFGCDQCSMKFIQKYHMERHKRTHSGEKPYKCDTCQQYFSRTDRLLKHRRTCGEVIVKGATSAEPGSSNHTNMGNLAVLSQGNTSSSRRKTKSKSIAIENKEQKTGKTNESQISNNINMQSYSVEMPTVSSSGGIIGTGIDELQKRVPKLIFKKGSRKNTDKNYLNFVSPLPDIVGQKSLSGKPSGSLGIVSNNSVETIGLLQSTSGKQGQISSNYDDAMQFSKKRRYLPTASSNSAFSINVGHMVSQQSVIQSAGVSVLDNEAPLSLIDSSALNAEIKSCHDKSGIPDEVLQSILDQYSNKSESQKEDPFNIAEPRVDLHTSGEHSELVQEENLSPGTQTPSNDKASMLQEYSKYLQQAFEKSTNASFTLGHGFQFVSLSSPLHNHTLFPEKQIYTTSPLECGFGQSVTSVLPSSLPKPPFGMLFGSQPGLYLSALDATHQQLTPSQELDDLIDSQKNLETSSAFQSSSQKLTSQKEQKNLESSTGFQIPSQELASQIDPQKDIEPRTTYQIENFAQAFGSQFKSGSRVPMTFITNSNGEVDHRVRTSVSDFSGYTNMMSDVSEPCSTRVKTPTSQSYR
# Sequence of UniProt Q16670 (Q16670 whole entry, looked up): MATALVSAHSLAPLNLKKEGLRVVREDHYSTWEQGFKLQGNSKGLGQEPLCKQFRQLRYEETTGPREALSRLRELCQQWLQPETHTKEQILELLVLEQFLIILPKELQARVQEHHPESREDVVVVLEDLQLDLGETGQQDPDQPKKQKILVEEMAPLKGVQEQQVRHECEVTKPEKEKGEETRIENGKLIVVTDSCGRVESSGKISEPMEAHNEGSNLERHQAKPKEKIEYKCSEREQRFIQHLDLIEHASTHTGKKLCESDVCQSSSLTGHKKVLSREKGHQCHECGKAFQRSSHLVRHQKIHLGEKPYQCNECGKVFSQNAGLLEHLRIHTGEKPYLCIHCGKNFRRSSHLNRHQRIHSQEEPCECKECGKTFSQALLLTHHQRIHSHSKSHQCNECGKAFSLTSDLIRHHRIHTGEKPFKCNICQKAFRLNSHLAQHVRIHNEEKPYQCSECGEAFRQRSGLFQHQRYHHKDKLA
# Sequence of UniProt P40337 (P40337 whole entry, looked up): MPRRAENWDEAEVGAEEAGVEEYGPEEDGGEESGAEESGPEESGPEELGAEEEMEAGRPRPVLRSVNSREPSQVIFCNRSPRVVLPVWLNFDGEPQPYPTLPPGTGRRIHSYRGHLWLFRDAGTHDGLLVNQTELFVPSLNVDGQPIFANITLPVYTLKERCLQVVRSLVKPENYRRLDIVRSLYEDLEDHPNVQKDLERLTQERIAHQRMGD
# Sequence of UniProt Q9Y6I7 (Q9Y6I7 whole entry, looked up): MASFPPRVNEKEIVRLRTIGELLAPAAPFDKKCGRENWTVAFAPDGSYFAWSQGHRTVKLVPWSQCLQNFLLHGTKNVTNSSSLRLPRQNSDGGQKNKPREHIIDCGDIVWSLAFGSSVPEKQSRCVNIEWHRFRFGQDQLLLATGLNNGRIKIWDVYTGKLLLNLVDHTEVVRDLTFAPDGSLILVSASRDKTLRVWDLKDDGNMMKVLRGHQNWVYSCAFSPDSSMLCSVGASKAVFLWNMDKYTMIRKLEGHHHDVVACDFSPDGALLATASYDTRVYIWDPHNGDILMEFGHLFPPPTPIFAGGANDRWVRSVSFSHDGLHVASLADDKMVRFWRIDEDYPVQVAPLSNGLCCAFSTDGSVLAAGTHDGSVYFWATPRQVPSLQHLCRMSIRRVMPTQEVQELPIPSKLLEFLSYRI
# Sequence of UniProt Q8TAA9 (Q8TAA9 whole entry, looked up): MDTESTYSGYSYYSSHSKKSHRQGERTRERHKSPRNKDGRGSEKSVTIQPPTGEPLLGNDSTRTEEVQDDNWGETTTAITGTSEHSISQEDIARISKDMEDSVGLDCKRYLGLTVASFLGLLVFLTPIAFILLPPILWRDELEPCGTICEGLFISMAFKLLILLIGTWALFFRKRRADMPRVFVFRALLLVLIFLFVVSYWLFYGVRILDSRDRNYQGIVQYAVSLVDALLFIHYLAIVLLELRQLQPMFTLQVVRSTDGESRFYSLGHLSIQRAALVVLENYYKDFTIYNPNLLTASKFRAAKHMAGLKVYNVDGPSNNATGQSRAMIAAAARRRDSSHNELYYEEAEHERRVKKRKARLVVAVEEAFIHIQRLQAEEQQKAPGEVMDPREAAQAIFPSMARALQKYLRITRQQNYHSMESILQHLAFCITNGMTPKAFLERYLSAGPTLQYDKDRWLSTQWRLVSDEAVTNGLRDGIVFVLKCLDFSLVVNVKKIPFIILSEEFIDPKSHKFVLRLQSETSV
Target,log2 fold change (crizotinib),log2 fold change (duvelisib),log2 fold change (doramapimod),log2 fold change (dasatinib),log2 fold change [1],log2 fold change (quisinostat),log2 fold change [2],log2 fold change [3],log2 fold change (pictilisib),log2 fold change [4],log2 fold change (gandotinib),log2 fold change (tozasertib),log2 fold change (bafetinib),log2 fold change [5],log2 fold change (nilotinib),log2 fold change [6],log2 fold change [7],log2 fold change (tipifarnib),log2 fold change (lapatinib),log2 fold change [8]
ZNF281 (UniProt Q9Y2X9),0.003,0.029,0.02,-0.041,0.031,0.151,-0.028,0.02,–,–,–,–,–,–,–,–,–,–,–,–
ZNF644 (UniProt Q9H582),-0.026,-0.069,0.037,0.066,-0.061,-0.026,0.058,-0.167,-0.133,0.04,-0.015,0.015,-0.165,0.086,-0.062,0.153,0.017,-0.012,–,–
ZSCAN26 (UniProt Q16670),-0.025,–,0.102,–,–,0.169,-0.093,–,–,–,–,–,–,–,–,–,–,–,–,–
VANGL1 (UniProt Q8TAA9),0.031,0.099,-0.043,-0.019,-0.036,0.014,0.009,0.034,-0.071,0.07,0.004,0.016,0.016,0.084,-0.086,-0.067,0.079,0.042,0.047,0.121
WSB1 (UniProt Q9Y6I7),–,-0.137,–,-0.194,0.012,–,–,–,–,0.12,-1.11 (active),–,–,-0.674,–,–,–,–,–,–
VHL (UniProt P40337),0.017,0.148,-0.011,0,0.079,-0.056,0.077,0.04,-0.003,-0.538 (active),-0.08,0,0.092,-0.021,-0.01,0.04,-0.056,0.022,–,–
